# Screening results deposited in PubChem by Broad Institute.
# Glyco luc inh: N-linked glycosylation inhibition | D54 ERlucT glycosylation luciferase reporter, 24 h; percent of 100 nM tunicamycin response | reporter increase, % at 12.5 µM | actives 0.23% (n = 360,000) | AID 588692;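 active = mean luciferase reporter signal, scaled so untreated is 0 and the glycosylation-blocking control 100, at or above a set limit in every replicate; inconclusive = mean reaches the limit but not every replicate does; inactive = mean below the limit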;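 also: luciferase carries N-glycosylation sites so blocking glycosylation raises the light; 0% = median of neutral control wells and 100% = median of 100 nM tunicamycin wells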
# CFTR F508del cor: correctors of CFTR F508del function in bronchial epithelial cells; CFBE cells, YFP halide quenching; stimulated with forskolin plus potentiator P3; % fluorescence drop versus neutral controls; activity (quench increase), % at 7.58 µM; actives 0.36% (n = 350,000); AID 720511;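 active = mean added fluorescence quench of at least 8% versus neutral control, with both replicates also reaching 8%; inconclusive = only one of the mean or replicate conditions met; inactive = mean below 8% and not both replicates reaching 8%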;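 also: cells transiently co-express mutant CFTR-F508del with the halide-sensitive YFP; corrector assay measuring rescue of mutant channel to the surface after 24 h compound exposure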
# dFosB act: activators of mouse delta FosB homodimer; purified delta FosB, TAMRA-CDK5 oligo fluorescence polarization; percent of positive-control signal above neutral wells; activation, % at 25 µM; AID 493131; P13346; actives 0.99% (n = 340,000);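 active = mean activation above about 17%, with every replicate also reaching it, limit read from the data, passing the limit was not always enough; inconclusive = only one of the two conditions met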
# RAD54 inh: blocks human RAD54 Holliday junction branch migration; Q92698; FAM/BHQ fluorescence; inhibition, % at 10.4 µM; actives 0.14% (n = 360,000);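 active = mean normalized replicate activity at least 40 and at least half of replicates scoring 40 or more; inconclusive = only one of the two criteria met; inactive = mean below 40 and under half of replicates reaching 40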;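 also: 0% = median of neutral control wells and 100% = median of positive control wells; inhibitors cause a drop in the FAM fluorescence signal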
# Target sequence (Q92698 whole entry, looked up): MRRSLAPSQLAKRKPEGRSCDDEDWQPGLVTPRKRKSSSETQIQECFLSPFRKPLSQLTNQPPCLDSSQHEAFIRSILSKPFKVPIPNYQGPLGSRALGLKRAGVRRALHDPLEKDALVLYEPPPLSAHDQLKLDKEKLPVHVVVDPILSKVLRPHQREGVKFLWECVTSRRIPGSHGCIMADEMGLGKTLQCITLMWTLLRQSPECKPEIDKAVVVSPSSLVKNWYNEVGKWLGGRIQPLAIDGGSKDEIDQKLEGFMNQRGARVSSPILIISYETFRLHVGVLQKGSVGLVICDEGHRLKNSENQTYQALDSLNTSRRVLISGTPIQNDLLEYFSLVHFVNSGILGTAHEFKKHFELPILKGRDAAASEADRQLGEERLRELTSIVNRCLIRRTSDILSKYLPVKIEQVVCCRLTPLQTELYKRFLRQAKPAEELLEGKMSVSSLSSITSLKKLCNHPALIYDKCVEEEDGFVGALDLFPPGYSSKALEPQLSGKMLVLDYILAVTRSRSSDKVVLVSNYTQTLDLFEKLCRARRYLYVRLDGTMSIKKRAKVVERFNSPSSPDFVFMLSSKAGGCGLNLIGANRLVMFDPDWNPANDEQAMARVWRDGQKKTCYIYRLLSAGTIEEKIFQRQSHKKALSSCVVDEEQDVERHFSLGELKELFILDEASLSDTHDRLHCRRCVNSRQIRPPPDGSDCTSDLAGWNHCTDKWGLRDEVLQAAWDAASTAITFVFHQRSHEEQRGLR
# PvdQ inh: blocks Pseudomonas aeruginosa PvdQ acylase activity; inhibition, % at 10 µM; actives 0.063% (n = 340,000); purified PvdQ acylase, fluorescence plate reader; in the data active = inhibition above about 30%, passing the limit was not always enough; inconclusive = no clear call, values can overlap the other calls;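 also: 0% = vehicle neutral wells and 100% = reference inhibitor wells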
# RAD52 anneal inh: inhibitors of human RAD52 DNA annealing. P43351. recombinant RAD52 DNA annealing, FRET fluorescence. inhibition, % at 18.7 µM. actives 0.46% (n = 360,000). AID 651710;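 active = every replicate showing at least 50% inhibition; inconclusive = mean inhibition at least 50% but not in every replicate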
# DNA binder FP: counter-screen for RAD52 inhibitors: DNA binding compounds | shares compounds with RAD52 anneal inh | Salmon sperm DNA/acridine orange FP displacement | AC50, µM | actives 8% (n = 1,000);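 active = fitted half-maximal concentration for signal loss at or below twice the highest dose tested, in every separate run, actives reach about 64 µM in these data; inconclusive = runs disagree, or flat partial signal loss, or poor fit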
# Active calls of the source: *; i = inactive; ? = inconclusive; . = no result shown. A selection: hits, their analogues and other compounds. The true share with any hit is near 1.5%.
SMILES,Glyco luc inh,CFTR F508del cor,dFosB act,RAD54 inh,PvdQ inh,RAD52 anneal inh,DNA binder FP
O=C(O)CC(c1cccc(C(F)(F)F)c1)N1CCS(=O)(=O)CC1 (stereo unspecified),1,1,1,6,-3,-19,.
COCC(=O)Nc1ccc2c(c1)C(=O)N(C)C[C@H](OC)[C@H](C)CN(Cc1cccc(F)c1)[C@@H](C)CO2,.,1,.,-1,.,-12,.
CCC(=O)N(C)C[C@@H]1Oc2ncc(-c3ccc(C)cc3)cc2C(=O)N([C@H](C)CO)C[C@@H]1C,.,-2,.,-9,.,17,.
O=C1/C(=C\c2ccccc2)CN(C(=O)CCN2CCCCC2)C/C1=C/c1ccccc1,-20,-15,-11,.,-17,55*,i
C[C@H](c1ccccc1)N1C[C@@H](COCc2ccccc2)Oc2cc(N3CC[C@H](N(C)C)C3)ccc2S1(=O)=O,.,4,.,.,.,51*,i
O=C(NNC(=O)c1cc(-c2ccc(Cl)c(Cl)c2)nc2ccccc12)Nc1ccccc1,2,.,5,.,-6,.,.
COc1ccc(C(=O)NCCN(C)C)c2nc3ccccc3cc12,54*,15*,-35,.,-20,91*,25µM*
Cc1ccc(S(=O)(=O)Nc2cc(=O)[nH]c(SCc3ccc(Cl)cc3)n2)cc1,0,.,-2,-7,-9,-4,.
CCC(=O)N1C[C@H]2[C@@H](c3ccccc31)[C@H](CO)N2C(=O)Nc1ccccc1,.,-1,.,-4,.,-5,.
O=C(C[C@H]1CC[C@@H]2[C@H](COC[C@@H](O)CN2C(=O)Nc2ccc(F)cc2)O1)NC1CCC1,.,2,.,9,.,.,.
Cc1cc(-n2c(C)c3c(C)nnc(C)c3c2C)ccc1N,.,-1,-6,.,-6,66*,i
NCC[C@H](O)C(=O)N[C@@H]1C[C@H](N)[C@@H](O[C@H]2O[C@H](CN)[C@@H](O)[C@H](O)[C@H]2O)[C@H](O)[C@H]1O[C@H]1O[C@H](CO)[C@@H](O)[C@H](N)[C@H]1O,1,-4,8,100*,-10,57*,i
CCN1CCN(Cc2ccc(NC(=O)c3cc(NC(=O)c4cncc(-c5ccc(C#N)cc5)c4)cc(OC)c3)cc2C(F)(F)F)CC1,-22,-5,-255,5,-14,87*,i
CCC(=O)c1ccc2c(c1)N(CCCN(C)C)c1ccccc1S2,6,-15,3,28,-16,70*,i
COc1ccc(OC)c2sc(N(CCN(C)C)C(=O)/C=C/c3cccs3)nc12,-10,0,40*,90*,-9,101*,i
COc1cc(N)ccc1Nc1c2ccccc2nc2ccccc12,20,.,.,.,.,.,.
CCCNC(=O)N1[C@H](C#N)[C@H](c2ccccc2-c2cccc(C)c2)[C@@H]1CO,.,-2,.,.,.,-15,.
COc1ccc(N/C(N)=N/c2nc(C)cc(C)n2)c(OC)c1,1,5,5,.,5,9,.
c1cncc(-c2nc(NCCCN3CCOCC3)c3c4c(sc3n2)CCC4)c1,-1,-1,-8,.,6,62*,i
CN(C)CCNC(=O)c1cccc2nc3c(ccc4ccccc43)nc12,56*,19*,73*,.,-11,95*,14µM*
C[C@H]1CCCCO[C@@H](CN(C)C(=O)Nc2ccc(C(F)(F)F)cc2)[C@@H](C)CN([C@@H](C)CO)C(=O)c2cc(NC(=O)Nc3ccc(C(F)(F)F)cc3)ccc2O1,.,0,.,-12,.,.,.
C#CCOCCOCCOCCNc1nc(N2CCN(C(=O)C([C@@H](C)O)n3cc([C@@H](N)CCCCN)nn3)CC2)nc(N2CCN(C(=O)[C@H](CCCCN)n3cc([C@@H](N)[C@H](C)CC)nn3)CC2)n1 (stereo partly specified),0,4,7,28,-19,72*,i
CNC(=O)C[C@H]1CC[C@@H]2[C@@H](COc3ccc(NC(=O)NCc4ccccc4)cc3C(=O)N2C)O1,.,3,.,-2,.,.,.
CN(C)CC(=O)Nc1ccc2c(c1)[C@H]1C[C@H](CC(=O)NCC3CC3)O[C@@H](CO)[C@H]1O2,.,-3,.,5,.,4,.
CCCNC(=O)N1C[C@@H](C)[C@H](OC)CN(C)C(=O)c2ccc(NC(=O)CCC)cc2OC[C@@H]1C,.,-2,.,-4,.,2,.
SMILES,Glyco luc inh,CFTR F508del cor,dFosB act,RAD54 inh,PvdQ inh,RAD52 anneal inh,DNA binder FP
C=CC[N@@+]12CC[C@]34c5ccccc5N5/C=C6\C7N(/C=C(\C53)[C@@H](C[C@@H]41)/C(=C/CO)C2)c1ccccc1[C@@]71CC[N@@+]2(CC=C)C/C(=C\CO)[C@@H]6C[C@@H]12 (stereo partly specified),3,0,2,3,9,69*,i
O=C(c1ccccc1)N1CC(=O)N2[C@@H](CO)[C@@H](c3ccc(C#Cc4ccccc4)cc3)[C@@H]2C1,.,-1,.,.,.,-16,.
COC(=O)C1=CN(Cc2ccc(C)cc2)C=C(C(=O)OC)C1c1cc(OC)c(OC)c(OC)c1,1,3,-10,2,-14,95*,i
COc1ccc2c(c1OC)c(=O)n1c3ccc(OC(C)C(=O)NCCN4CCOCC4)cc3c3ccnc2c31 (stereo unspecified),13,5,-65,97*,-6,66*,?
NC(c1ccccc1)c1csc(Nc2ccc(C(=O)c3ccccc3)cc2)n1 (stereo unspecified),-5,-1,.,-12,.,62*,i
Cc1cc(C)cc(OCC(=O)N/N=C/c2ccco2)c1,0,-1,0,2,-6,1,.
C/C=C/c1ccc([C@H]2[C@@H](CO)N(C(=O)Cc3cccnc3)[C@H]2CNC(C)=O)cc1,.,4,.,-4,.,-10,.
CCN(CC)CCCNC(=O)c1cc(Nc2ccc(OC)cc2OC)nc2ccccc12,-3,4,-13,-1,-8,8,i
COc1ccc(-c2cc3nc(NCCCN(C)C)n(C)c(=O)c3s2)c(C)c1,5,2,.,33,.,55*,i
COc1ccc(OC)c(S(=O)(=O)NCCCN2CCOCC2)c1,-2,0,4,-2,-4,0,.
Cc1cccc2nc(-c3ccccc3)c(-c3ccc(CN4CCC(c5nc6ccccc6[nH]5)CC4)cc3)nc12,.,2,.,.,.,60*,i
Cc1cc(C)c2nc(C)cc(N/N=C/c3ccc(O)cc3)c2c1,-21,-13,-41,119*,-12,94*,?
Cc1ccc(-c2csc(NC(=O)CSc3nc4ccccc4c(=O)n3CCCN(C)C)n2)cc1,-9,-4,-37,.,-10,91*,i
O=C(C1COc2ccccc2O1)N1CCCC1 (stereo unspecified),1,.,3,-3,-16,.,.
CCOC(=O)c1ccc(-c2c(-c3ccc(OC)cc3)oc(=O)c3cc(OC)c(OC)cc23)cc1F,-5,2,5,-9,-6,-6,.
COc1cc2c(cc1OC)C(c1ccccc1N)=NCC2,0,-1,-6,26,-11,61*,i
COc1ccc(NC(=O)N(C)C[C@H]2Oc3ccc(NC(=O)Nc4ccc5c(c4)OCO5)cc3CC(=O)N([C@@H](C)CO)C[C@H]2C)cc1,.,1,.,-2,.,.,.
CCN(CC)CCNC(=O)c1cc2c(-c3cccc(OC)c3)nn(C)c2s1,12,3,-50,.,-20,68*,i
O=C(C[C@@H]1CC[C@@H]2[C@H](COC[C@@H](O)CN2Cc2cc(F)ccc2F)O1)NCc1ccccc1,.,1,.,-2,.,3,.
